# In the supplement of paper PMC8728848:
# The entries come from a sample that favours the strongest signals as a whole.
# Assays:
# Assay in all cases: glycan array binding signal (z-score within array); higher = stronger binding
# Settings in all cases: glycan notation: IUPAC condensed, linker removed
# [1] = target: Fuc(a1-2)Gal
# Procedure, shortened: (§1)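 The binding signal is a Z-score computed within each array and averaged over linkers. Arrays of the same protein sequence at different concentrations or buffers were also averaged together. Data originate from 3228 arrays in the Consortium for Functional Glycomics database, kept only where the protein sequence was available.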
# [2] = target: Fuc(a1-2)Gal6S(b1-4)Glc
# Procedure, shortened: as §1
# [3] = target: Fuc(a1-3)[Gal(b1-4)]GlcNAc(b1-2)Man(a1-6)[Gal(b1-4)GlcNAc(b1-2)Man(a1-3)]Man(b1-4)GlcNAc(b1-4)GlcNAc
# Procedure, shortened: as §1
# [4] = target: Fuc(b1-3)GlcNAc
# Procedure, shortened: as §1
# [5] = target: Gal(a1-3)Gal(b1-3)GlcNAc
# Procedure, shortened: as §1
# [6] = target: Gal(a1-4)Gal(b1-4)GlcNAc
# Procedure, shortened: as §1
# [7] = target: Gal(b1-3)GlcNAc(b1-3)Gal(b1-4)GlcNAc
# Procedure, shortened: as §1
# [8] = target: Gal3S(b1-3)[Fuc(a1-4)]GlcNAc
# Procedure, shortened: as §1
# [9] = target: Gal4S(b1-4)GlcNAc
# Procedure, shortened: as §1
# [10] = target: Gal6S(b1-4)GlcNAc6S
# Procedure, shortened: as §1
# [11] = target: GalNAc(a1-3)Gal
# Procedure, shortened: as §1
# [12] = target: GalNAc(b1-3)Gal(a1-4)Gal(b1-4)GlcNAc(b1-3)Gal(b1-4)Glc
# Procedure, shortened: as §1
# [13] = target: Glc(a1-4)Glc
# Procedure, shortened: as §1
# [14] = target: GlcNAc(b1-3)[GlcNAc(b1-6)]GalNAc
# Procedure, shortened: as §1
# [15] = target: GlcNAc3Prop(b1-4)GlcNAc
# Procedure, shortened: as §1
# [16] = target: Kdn(a2-3)Gal(b1-3)GlcNAc
# Procedure, shortened: as §1
# [17] = target: Man(a1-2)Man(a1-2)Man(a1-6)[Man(a1-3)]Man
# Procedure, shortened: as §1
# [18] = target: Man(a1-3)[Man(a1-6)]Man
# Procedure, shortened: as §1
# [19] = target: Man(a1-3)[Man(a1-6)]Man(a1-6)[Man(a1-2)Man(a1-3)]Man(b1-4)GlcNAc(b1-4)GlcNAc
# Procedure, shortened: as §1
# [20] = target: Man(a1-3)[Man(a1-6)]Man(a1-6)[Man(a1-3)]Man(b1-4)GlcNAc(b1-4)GlcNAc
# Procedure, shortened: as §1
# [21] = target: Man(a1-6)Man
# Procedure, shortened: as §1
# [22] = target: Neu5Ac(a2-3)Gal(b1-3)GalNAc(b1-4)[Neu5Ac(a2-3)]Gal(b1-4)Glc
# Procedure, shortened: as §1
# [23] = target: Neu5Ac(a2-3)Gal(b1-3)GlcNAc(b1-3)Gal(b1-3)GlcNAc
# Procedure, shortened: as §1
# [24] = target: Neu5Ac(a2-3)Gal(b1-3)[Fuc(a1-4)]GlcNAc
# Procedure, shortened: as §1
# [25] = target: Neu5Ac(a2-3)Gal(b1-3)[Neu5Ac(a2-3)Gal(b1-4)]GlcNAc
# Procedure, shortened: as §1
# [26] = target: Neu5Ac(a2-3)Gal(b1-3)[Neu5Ac(a2-6)]GalNAc
# Procedure, shortened: as §1
# [27] = target: Neu5Ac(a2-3)Gal(b1-4)Glc
# Procedure, shortened: as §1
# [28] = target: Neu5Ac(a2-3)Gal(b1-4)GlcNAc(b1-2)Man(a1-3)[Neu5Ac(a2-6)Gal(b1-4)GlcNAc(b1-2)Man(a1-6)]Man(b1-4)GlcNAc(b1-4)GlcNAc
# Procedure, shortened: as §1
# [29] = target: Neu5Ac(a2-3)Gal(b1-4)GlcNAc(b1-3)Gal(b1-4)[Fuc(a1-3)]GlcNAc
# Procedure, shortened: as §1
# [30] = target: Neu5Ac(a2-3)Gal(b1-4)GlcNAc6S
# Procedure, shortened: as §1
# [31] = target: Neu5Ac(a2-3)Gal(b1-4)[Fuc(a1-3)]GlcNAc(b1-6)[Neu5Ac(a2-3)Gal(b1-3)]GalNAc
# Procedure, shortened: as §1
# [32] = target: Neu5Ac(a2-3)Gal(b1-4)[Fuc(a1-3)]GlcNAc6S
# Procedure, shortened: as §1
# [33] = target: Neu5Ac(a2-3)[GalNAc(b1-4)]Gal(b1-4)Glc
# Procedure, shortened: as §1
# [34] = target: Neu5Ac(a2-6)Gal(b1-4)GlcNAc(b1-2)Man(a1-6)Man(b1-4)GlcNAc(b1-4)GlcNAc
# Procedure, shortened: as §1
# [35] = target: Neu5Ac(a2-6)Gal(b1-4)GlcNAc(b1-2)Man(a1-6)[Man(a1-3)]Man(b1-4)GlcNAc(b1-4)GlcNAc
# Procedure, shortened: as §1
# [36] = target: Neu5Ac(a2-8)Neu5Ac(a2-3)Gal(b1-4)Glc
# Procedure, shortened: as §1
# [37] = target: Neu5Ac(a2-8)Neu5Ac(a2-8)Neu5Ac(a2-3)Gal(b1-4)Glc
# Procedure, shortened: as §1
# [38] = target: Neu5Ac9Ac(a2-6)Gal(b1-4)GlcNAc
# Procedure, shortened: as §1
# [39] = target: Neu5Gc(a2-3)Gal(b1-4)Glc
# Procedure, shortened: as §1
binder,measurement,setting,value
"Spy0252 (Streptococcus pyogenes), Q9A1I9_STRP1 (protein) MNMKKLASLAMLGASVLGLAACGGKSQKEAGASKSDTAKTEITWWAFPVFTQEKAEDGVGTYEKKLIAAFEKANPEIKVKLETIDFTSGPEKITTAIEAGTAPDVLFDAPGRIIQYGKNGKLADLNDLFTEEFTKDVNNDKLIQASKAGDTAYMYPISSAPFYMALNKKMLKDAGVLDLVKEGWTTDDFEKVLKALKDKGYNPGSFFANGQGGDQGPRAFFANLYSSHITDDKVTKYTTDDANSIKAMTKISNWIKDGLMMNGSQYDGSADIQNFANGQTSFTILWAPAQPGIQAKLLEASKVDYLEIPFPSDDGKPELEYLVNGFAVFNNKDEQKVAASKTFIQFIADDKEWGPKNVVRTGAFPVRTSYGDLYKDKRMEKIAEWTKFYSPYYNTIDGFAEMRTLWFPMVQAVSNGDEKPEDALKAFTEKANKTIKKTQ",glycan array binding signal (z-score),[1],-0.143
same,glycan array binding signal (z-score),[2],-0.255
same,glycan array binding signal (z-score),[3],-0.236
same,glycan array binding signal (z-score),[4],-0.263
same,glycan array binding signal (z-score),[5],-0.267
same,glycan array binding signal (z-score),[6],-0.203
same,glycan array binding signal (z-score),[7],-0.267
same,glycan array binding signal (z-score),[8],-0.259
same,glycan array binding signal (z-score),[9],-0.249
same,glycan array binding signal (z-score),[10],-0.268
same,glycan array binding signal (z-score),[11],-0.212
same,glycan array binding signal (z-score),[12],5.38
same,glycan array binding signal (z-score),[13],0.228
same,glycan array binding signal (z-score),[14],-0.259
same,glycan array binding signal (z-score),[15],0.218
same,glycan array binding signal (z-score),[16],-0.248
same,glycan array binding signal (z-score),[17],-0.258
same,glycan array binding signal (z-score),[18],-0.267
same,glycan array binding signal (z-score),[19],-0.273
same,glycan array binding signal (z-score),[20],-0.271
same,glycan array binding signal (z-score),[21],-0.283
same,glycan array binding signal (z-score),[22],-0.256
same,glycan array binding signal (z-score),[23],-0.195
same,glycan array binding signal (z-score),[24],-0.279
same,glycan array binding signal (z-score),[25],-0.223
same,glycan array binding signal (z-score),[26],-0.085
same,glycan array binding signal (z-score),[27],5.54
same,glycan array binding signal (z-score),[28],-0.259
same,glycan array binding signal (z-score),[29],6.21
same,glycan array binding signal (z-score),[30],-0.268
same,glycan array binding signal (z-score),[31],-0.157
same,glycan array binding signal (z-score),[32],-0.278
same,glycan array binding signal (z-score),[33],-0.266
same,glycan array binding signal (z-score),[34],-0.277
same,glycan array binding signal (z-score),[35],-0.26
same,glycan array binding signal (z-score),[36],7.23
same,glycan array binding signal (z-score),[37],7.09
same,glycan array binding signal (z-score),[38],-0.248
same,glycan array binding signal (z-score),[39],5.2
